Most compounds without a hit are left out; they make up all but 19% or so of the library.
TDP1 cell CPT = growth inhibition of DT40 Tdp1-/-;hTDP1 cells with camptothecin (screen for TDP1 inhibitors); AID 686979; 12% of 420,000 active; chicken DT40 Tdp1-/-;hTDP1 cells + 20 nM CPT, ATP luminescence, 48 h; Potency, µM (highest dose often 46.2 µM), for the others: top-dose activity change, negative = growth inhibition, most hits filed as inhibitors; note: potency is the fitted concentration of half-maximal effect; nearly all actives have a fitted effect of over 55% in size
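Cell growth measured by CellTiter-Glo luminescence after a minimum 48 h, 37 C compound exposure with 20 nM CPT in Tdp1-knockout DT40 cells stably expressing hTDP1, seeded 400/well; qHTS titration format.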
HT1080-NT tox = kills 2HG-producing HT-1080-NT fibrosarcoma cells; HT-1080-NT fibrosarcoma viability, CellTiter-Glo ATP luminescence, 48 h; Potency, µM (top dose mostly 46.1 µM), for the others: at the highest dose activity, negative = less viability, most hits filed as cytotoxic; 1.6% of 360,000 active;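 note: NT is the 2HG producing partner of a matched IDH1 knockdown line; potency is the fitted concentration of half-maximal effect; 0% = DMSO-treated cells and -100% = media-only wells without cells; nearly all actives have a fitted effect of over 55% in size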
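Read-out is CellTiter-Glo luminescence after 10 minutes at room temperature, following 48 hours' compound treatment of HT-1080-NT cells (750 cells/well, RPMI, 5% FBS, 37 degrees C).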
IL1B secr inh = inflammasome signaling inhibition, IL-1 beta readout; THP-1 LPS/ATP IL-1B secretion, AlphaLISA, 16 h; active compounds read low; activity change, % at 57.5 µM; 4.7% of 360,000 active; AID 743279; in the data active = activity change below about -50%; inconclusive = mostly about -30% to -49%
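THP-1 cells pretreated 1 hr with compounds (up to 57.5 uM final), then stimulated with LPS (250 ng/mL final) plus ATP (1.25 mM final); secreted IL-1B measured by AlphaLISA after 16 hr, decreased signal indicating inhibition.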
DT40 TDP1 no CPT = qHTS for Inhibitors of human tyrosyl-DNA phosphodiesterase 1 (TDP1): qHTS in cells in absence of CPT | AID 686978, 2013 | 15% of 420,000 active | DT40 Tdp1-/- hTDP1 cells, no CPT, ATP luminescence, 48 h | Potency, µM (top dose mostly 46.2 µM), for inactives: top-dose activity change, negative = growth inhibition, actives largely listed as inhibitors; note: potency is the fitted concentration of half-maximal effect; nearly all actives have a fitted effect of over 55% in size
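Seeded 400 DT40-hTDP1 cells/well (vehicle DMSO, no 20 nM CPT); pinned compounds; ≥48 hr at 37 °C; CellTiter-Glo luminescence as viability measure.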
HT1080 IDH1KD tx = kills HT-1080 cells with IDH1 knockdown; HT-1080 IDH1 knockdown viability, ATP luminescence, 48 h; Potency, µM (titrated, usually from 46.1 µM), without a hit: top-dose activity, negative = toxicity, most hits filed as cytotoxic; 2% of 360,000 active;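 note: potency is the fitted concentration of half-maximal effect; 0% = DMSO wells and -100% = cell-free medium wells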
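After a 2 h attachment period, IDH1KD HT-1080 cells took pin-transferred compound for 48 h at 37 °C; ATP-based luminescence after 10 min room-temperature reagent incubation reported viability.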
* marks the source's active call; other numbers are inactive results; [ ] = another dose, or the depositor's remark. Unless noted, calls come from the whole dose curve; as a rule, active = well fitted curve in the direction sought with a large enough effect; inconclusive = small, poorly fitted or top-dose-only effect, or another doubt; inactive = no such curve, though single readings can be large; an effect the other way counts as inactive or inconclusive. Unless noted, % is set by controls: 0 for no effect and ±100 for the full control effect.

`COCCn1nnnc1C(C(C)C)N(Cc1cccnc1)Cc1ccccc1Cl` (configuration not stated) gave TDP1 cell CPT inconclusive, HT1080-NT tox -9.9%, IL1B secr inh 9.2, DT40 TDP1 no CPT 23.1µM* and HT1080 IDH1KD tx -12.8%.
For CCN1C(=O)N[C@@H](CCc2ccccc2)[C@@H](C(=O)OC)[C@H]1C the results were TDP1 cell CPT 2.9%, HT1080-NT tox 21.7%, IL1B secr inh 10.3, DT40 TDP1 no CPT 3.4% and HT1080 IDH1KD tx 10.7%.
For CC(=O)OC1CC[C@@]2(C)C(CCC3C2CC(=O)[C@@]2(C)C3CC3CC(C)=CC(=O)C32)C1 (some centres not stated) the results were TDP1 cell CPT 18.4µM*, HT1080-NT tox 0.1%, IL1B secr inh -7.3, DT40 TDP1 no CPT 14.6µM* and HT1080 IDH1KD tx -0.5%.
Screening Cc1cc(-n2c(C)cc(C(=O)CSc3nnnn3-c3ccccc3)c2C)no1 returned TDP1 cell CPT inconclusive, HT1080-NT tox inconclusive, IL1B secr inh -21.7, DT40 TDP1 no CPT inconclusive and HT1080 IDH1KD tx inconclusive.
`CCCN1CCC(=O)N([C@H](CSc2ccccc2)c2ccccc2)CC1` gave TDP1 cell CPT 12.6µM*, HT1080-NT tox -7.6%, IL1B secr inh 2.4, DT40 TDP1 no CPT 18.4µM* and HT1080 IDH1KD tx -0.1%.
COCCNc1nc(Oc2ccc(CC(=O)OC)cc2)c2sc(-c3ccccc3)cc2n1 was read as TDP1 cell CPT inconclusive, HT1080-NT tox -3.1%, IL1B secr inh 3.8, DT40 TDP1 no CPT 18.4µM* and HT1080 IDH1KD tx -14.9%.
CN1CCC(=C2c3ccccc3CCc3cccnc32)CC1 was read as TDP1 cell CPT 14.8% and DT40 TDP1 no CPT 8.5%.
Screening O=C(Nc1ccc2nc(-c3ccccc3)[nH]c2c1)c1cccs1 returned TDP1 cell CPT 25.9µM*, HT1080-NT tox inconclusive, IL1B secr inh -64.5*, DT40 TDP1 no CPT 13µM* and HT1080 IDH1KD tx 15.8%[9.24 µM].
`Cc1cc(NC(=S)NC(=O)C2CC2)ccc1Br` gave TDP1 cell CPT inconclusive, HT1080-NT tox -10.6%, IL1B secr inh 24.0, DT40 TDP1 no CPT inconclusive and HT1080 IDH1KD tx -8.1%.
`O=C1C=C(c2cnc3ccccc3c2)C[C@@H](c2ccc3c(c2)OCO3)C1` gave TDP1 cell CPT 20.6µM*, HT1080-NT tox -7.9%, IL1B secr inh inconclusive, DT40 TDP1 no CPT inconclusive and HT1080 IDH1KD tx -15.7%.
Screening O=C(CNC(=O)c1ccc2ccccc2c1)NCc1ccccc1F returned TDP1 cell CPT -22.0%, HT1080-NT tox 13.3%, IL1B secr inh 18.4, DT40 TDP1 no CPT 0.1% and HT1080 IDH1KD tx -0.9%.
For CC(C)C[C@@H](CN1CCCC1CN1C(=S)NC[C@@H]1Cc1ccccc1)N1C[C@H](Cc2ccc(O)cc2)N(CC2CCCCC2)C1=S (some centres not stated) the results were TDP1 cell CPT inconclusive, HT1080-NT tox inconclusive, IL1B secr inh -21.2, DT40 TDP1 no CPT 18.4µM* and HT1080 IDH1KD tx inconclusive.
`C/C(CCc1ccc2c(c1)OCO2)=N\N=C(/N)SC1CC(=O)N(c2ccccc2F)C1=O` (configuration not stated) gave TDP1 cell CPT inconclusive, HT1080-NT tox -19.8%, IL1B secr inh 15.7, DT40 TDP1 no CPT inconclusive and HT1080 IDH1KD tx -14.1%.
Screening COc1ccc2nc(Nc3nc(CSc4ccc(C)cc4)cc(=O)[nH]3)nc(C)c2c1 returned TDP1 cell CPT inconclusive, HT1080-NT tox 8.6%, IL1B secr inh 50.3, DT40 TDP1 no CPT 18.4µM* and HT1080 IDH1KD tx 9.1%.
For Cc1cc(C)nc(NC(N)=NC2CCCCC2)n1 the results were TDP1 cell CPT 14.6µM*, HT1080-NT tox 0.1%, IL1B secr inh -5.8, DT40 TDP1 no CPT 11.6µM* and HT1080 IDH1KD tx -27.1%.
`O=S(=O)(Cc1ccccc1)NCC1CCCO1` (configuration not stated) gave TDP1 cell CPT 1.6%, HT1080-NT tox 8.8%, IL1B secr inh 0.5, DT40 TDP1 no CPT -4.4% and HT1080 IDH1KD tx 6.5%.
Screening CCCCN(C)C(=O)c1ccc2c(c1)N(Cc1cccc(Cl)c1)C(=O)c1ccccc1S2=O (configuration not stated) returned TDP1 cell CPT 8.2µM* and DT40 TDP1 no CPT 14.6µM*.
For N#Cc1ccccc1NC(=O)CC1c2ccccc2Oc2ccccc21 the results were TDP1 cell CPT 2.06µM*, HT1080-NT tox -0.5%, IL1B secr inh 16.4, DT40 TDP1 no CPT 1.84µM* and HT1080 IDH1KD tx -1.7%.
Cc1ccc(-n2c(C)cc(C(=O)CSc3nncs3)c2C)cc1 was read as TDP1 cell CPT 10.3µM*, HT1080-NT tox inconclusive, IL1B secr inh -2.9, DT40 TDP1 no CPT 20.6µM* and HT1080 IDH1KD tx inconclusive.
`COc1ccccc1CNC(=O)c1ccccc1NC(=O)C1=C(C)OCCS1` gave TDP1 cell CPT 20.6µM*, HT1080-NT tox -4.3%, IL1B secr inh inconclusive, DT40 TDP1 no CPT inconclusive and HT1080 IDH1KD tx -17.2%.
C/C(=N\NC(=O)c1ccco1)c1cc2ccccc2o1 was read as TDP1 cell CPT 7.8%, HT1080-NT tox 23.4%, IL1B secr inh -7.6, DT40 TDP1 no CPT inconclusive and HT1080 IDH1KD tx 21.5%.
Screening CC(=O)n1c2c(c3ccccc31)OC(N)=C(C#N)C2c1cccc(Cl)c1Cl (configuration not stated) returned TDP1 cell CPT 14.6µM*, HT1080-NT tox inconclusive, IL1B secr inh 20.1, DT40 TDP1 no CPT 7.31µM* and HT1080 IDH1KD tx inconclusive.
For Cc1ccc(-c2n[nH]c3c2C(c2ccccc2)N(c2ccc(C(=O)O)cc2)C3=O)cc1 (configuration not stated) the results were TDP1 cell CPT 9.7%, HT1080-NT tox -26.5%, IL1B secr inh -5.6, DT40 TDP1 no CPT 18.8% and HT1080 IDH1KD tx -29.1%.
Screening Cc1nc(NC(=O)c2cccnc2Cl)sc1C returned TDP1 cell CPT -1.5%, HT1080-NT tox -6.4%, IL1B secr inh 18.9, DT40 TDP1 no CPT inconclusive and HT1080 IDH1KD tx -5.9%.
Screening COc1ccc(-c2ccc(=O)n(Cc3ccccc3)n2)cc1 returned TDP1 cell CPT inconclusive, HT1080-NT tox 1.0%, IL1B secr inh 1.8, DT40 TDP1 no CPT inconclusive and HT1080 IDH1KD tx -1.5%.
Cc1ccc2cccc(NS(=O)(=O)c3ccccc3)c2n1 was read as TDP1 cell CPT inconclusive, HT1080-NT tox inconclusive, IL1B secr inh 37.0, DT40 TDP1 no CPT 20.6µM* and HT1080 IDH1KD tx inconclusive.

Compound activity from PubChem.
